Source: PubChem BioAssay AID1159580 (chemical genetic matrix, 2015)
Values joined by “and” are separate entries in the source; they are usually repeats but may differ in a detail not shown here. Equal values may be shown once. Among all 5,500 compounds or so, about 2,000 (36%) were called active. About 18% were inconclusive and are not listed. Rule as the data show it: active = normalized growth mostly below about 0.91 (no sharp cut-off); inconclusive = no clear call, values can overlap the other calls; inactive = mostly above about 0.92. This is one part of the list.

Assay: chemical genetic growth profiling, strain panel (AID 1159580);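 also: tested at 20 µM; growth read once vehicle control cultures reached saturation at 30 °C; 1 = growth at the plate median or of vehicle wells; lower values mean less growth of the strain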
Settings: S. cerevisiae deletion strains, growth OD

Measured: normalized growth

NCCSSCCN
inactive: locus YAL013W, strain DEP1, hits give low values 1.01 | locus YAL021C, strain ccr4, hits give low values 0.998 | locus YAL026C, strain drs2, hits give low values 0.999 | locus YAL030W, strain snc1, hits give low values 0.994 | locus YAL040C, strain CLN3, hits give low values 1.02 | locus YBL061C, strain skt5, hits give low values 0.997 | locus YBR009C, strain hhf1, hits give low values 0.992 | locus YBR021W, strain FUR4, hits give low values 1.01 | locus YBR023C, strain chs3, hits give low values 0.991 | locus YBR171W, strain sec66, hits give low values 0.988 | locus YBR229C, strain ROT2, hits give low values 1 | locus YBR231C, strain swc5, hits give low values 0.994 | locus YBR279W, strain paf1, hits give low values 0.996 | locus YCL011C, strain gbp2, hits give low values 1 | locus YCL016C, strain dcc1, hits give low values 1 | locus YCL029C, strain bik1, hits give low values 1.03 | locus YCL061C, strain MRC1 (second series), hits give low values 1 | locus YCL069W, strain vba3, hits give low values 0.997 | locus YCR088W, strain abp1, hits give low values 0.991 | locus YDL005C, strain med2, hits give low values 0.988 | locus YDL035C, strain GPR1, hits give low values 1.01 | locus YDL040C, strain nat1, hits give low values 0.996 | locus YDL074C, strain BRE1, hits give low values 1.03 | locus YDL101C, strain DUN1, hits give low values 1.03 | locus YDL134C, strain PPH21, hits give low values 1.01 | locus YDL185W, strain tfp1, hits give low values 1 | locus YDL192W, strain arf1, hits give low values 1 | locus YDR001C, strain nth1, hits give low values 0.992 | locus YDR069C, strain doa4, hits give low values 0.983 | locus YDR101C, strain arx1, hits give low values 1.01 | locus YDR137W, strain rgp1, hits give low values 1.03 | locus YDR150W, strain NUM1, hits give low values 1.01 | locus YDR159W, strain sac3, hits give low values 1.01 | locus YDR162C, strain NBP2, hits give low values 1.01 | locus YDR195W, strain ref2 0.975 | locus YDR297W, strain sur2, hits give low values 1 | locus YDR318W, strain mcm21, hits give low values 1.01 | locus YDR334W, strain swr1, hits give low values 0.996 | locus YDR335W, strain msn5, hits give low values 0.991 | locus YDR388W, hits give low values 1.01 | locus YDR392W, strain spt3, hits give low values 1.01 | locus YDR502C, strain sam2, hits give low values 0.996 | locus YEL003W, strain gim4, hits give low values 0.994 | locus YEL037C, strain rad23, hits give low values 1 | locus YEL061C, strain CIN8 (second series), hits give low values 0.989 | locus YEL061C, strain CIN8, hits give low values 1 | locus YER002W, strain NOP16, hits give low values 1.02 | locus YER015W, strain faa2, hits give low values 1 | locus YER016W, strain bim1, hits give low values 0.992 | locus YER110C, hits give low values 1.01 | locus YER111C, strain swi4, hits give low values 0.989 | locus YER155C, strain BEM2 (second series), hits give low values 0.952 | locus YER155C, strain BEM2, hits give low values 1.01 | locus YER167W, strain BCK2, hits give low values 0.997 | locus YFR010W, strain ubp6, hits give low values 0.994 | locus YGL078C, strain dbp3, hits give low values 1 | locus YGL086W, strain mad1, hits give low values 0.985 | locus YGL167C, strain pmr1, hits give low values 0.993 | locus YGL173C, strain kem1, hits give low values 0.99 | locus YGL227W, strain vid30, hits give low values 0.99 | locus YGL240W, strain doc1, hits give low values 0.978 | locus YGL248W, strain PDE1, hits give low values 1 | locus YGL253W, strain hxk2, hits give low values 0.995 | locus YGR078C, strain PAC10, hits give low values 1.02 and 1 | locus YGR135W, strain pre9, hits give low values 0.997 | locus YGR229C, strain SMI1, hits give low values 0.982 | locus YGR252W, strain gcn5, hits give low values 0.918 | locus YHR013C, strain ard1, hits give low values 0.996 | locus YHR027C, strain rpn1, hits give low values 0.997 | locus YHR030C, strain SLT2, hits give low values 1 and 1.05 | locus YHR079C, strain IRE1 (second series), hits give low values 1.02 | locus YHR079C, strain IRE1, hits give low values 1.05 | locus YHR094C, strain hxt1, hits give low values 1.01 | locus YHR129C, strain ARP1, hits give low values 1.02 | locus YHR142W, strain chs7, hits give low values 1.01 | locus YHR200W, strain rpn10, hits give low values 1.01 | locus YIL066C, strain RNR3, hits give low values 1.02 | locus YIL073C, strain SPO22, hits give low values 1.02 | locus YIL125W, strain kgd1, hits give low values 0.996 | locus YIR030C, strain dcg1, hits give low values 1.01 | locus YJL092W, strain hpr5, hits give low values 1 | locus YJL095W, strain BCK1 (second series), hits give low values 0.989 | locus YJL095W, strain BCK1, hits give low values 1.04 and 1.06 | locus YJL115W, strain asf1, hits give low values 0.988 | locus YJL129C, strain trk1, hits give low values 0.986 | locus YJL134W, strain LCB3, hits give low values 1 | locus YJL154C, strain vps35, hits give low values 0.993 | locus YJL164C, strain tpk1, hits give low values 1.01 | locus YJL166W, strain qcr8, hits give low values 0.989 | locus YJL168C, strain set2, hits give low values 1.01 | locus YJL187C, strain SWE1 (second series), hits give low values 1.03 | locus YJL187C, strain SWE1, hits give low values 0.993 | locus YJR043C, strain POL32, hits give low values 1.03 | locus YJR066W, strain TOR1, hits give low values 0.918 | locus YJR075W, strain HOC1, hits give low values 1.01
